For experiment [1], the target named is Glutathione peroxidase 1 (Homo sapiens) (UniProt P07203). As to the kind of experiment: Primary qHTS Assay for Inhibitors of Recombinant Selenoprotein Glutathione Peroxidase 1 (GPX1) (AID 1845191). Also: nearly all actives have a fitted effect of over 65% in size. As to activity, negative = inhibition: % is scaled to controls: 0 for no effect and ±100 for the full control effect. The method, boiled down:
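Recombinant GPX1 (10 nM final) was preincubated with compound for 30 min at room temperature, then reacted with 1 mM GSH, 0.5 mM CHP, 0.5 mM NADPH and 100 nM glutathione reductase; NADPH fluorescence (340/450 nm) was read at 0 and 15 min.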

In experiment [2] the target is Phospholipid hydroperoxide glutathione peroxidase GPX4 (Homo sapiens) (UniProt P36969). As to the kind of experiment: Primary qHTS Assay for Inhibitors of Recombinant Selenoprotein Glutathione Peroxidase 4 (GPX4) (AID 1845192). Also: nearly all actives have a fitted effect of over 65% in size. The essentials:
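GR-coupled readout: 100 nM GR, 1 mM GSH, 0.5 mM NADPH; NADPH fluorescence (ex 340/em 450 nm) read at t=0 and after 15 min RT. GPX4 200 nM, preincubated 30 min with compound; substrate 0.5 mM CHP.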
(In general: qHTS replaces the single test concentration by a dilution series.)

In experiment [3] the target is Luciferin 4-monooxygenase (Photinus pyralis) (UniProt P08659). Put plainly: Primary firefly luciferase (FLuc) qHTS assay for identification of artifact compounds. (AID 1845220). Also: nearly all actives have a fitted effect of over 60% in size. Also: potency is read from the fitted curve at half-maximal effect. The method, boiled down:
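In this counter-screen for luciferase artifacts, test compounds met substrate (10 uM each luciferin and ATP) before 10 nM enzyme started the reaction. Light output was measured 5 min later.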

A short description of experiment [4]: Primary fluorescence-based thiol-reactive (MSTI) qHTS assay for identification of artifact compounds. (AID 1845221).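 Also: series mostly up to about 54 µM; thiol-reactive compounds lower the probe fluorescence signal; nearly all actives have a fitted effect of over 65% in size.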 The method, boiled down:
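Reactivity toward the thiol probe MSTI (4 uM) is scored by fluorescence at Ex/Em 525/598 nm after 1 h at room temperature. Acetyl-MSTI and MSTI define the activity scale.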

Experiment [5] relates to Nanoluciferase (engineered Oplophorus gracilirostris luciferase). Put plainly: Primary Nanoluciferase (NLuc) qHTS assay for identification of artifact compounds. (AID 1845222).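 Also: NLuc secreted into diluted conditioned medium of S16 cells; series mostly up to about 54 µM; 0% = DMSO and -100% = no enzyme.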 The method, boiled down: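 Using secreted nanoluciferase in S16 culture medium (0.22 um filtered, 1:55 dilution), compounds were preincubated 15 min at RT. Signal was generated with Nano-Glo reagent (1:100) over 5 min.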

The nature of experiment [6]: Primary redox qHTS assay for identification of artifact compounds. (AID 1845223).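 Also: 0% = DMSO and 100% = reference compound.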 The method, boiled down:
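Amplex Red (25 uM) and HRP (250 mU/mL) in HBSS, with compounds for 15 min, then 250 uM DTT for 30 min, room temperature, dark. Fluorescence 525/598 nm read; normalized to DMSO and 10 uM DA3003; Hill fit.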

Unmarked numbers belong to inactive results. Inconclusive results are not listed. Calls of active or inactive are those of the source. Calls follow the shape of the dose curve; as a rule, active = well fitted curve in the direction sought with a large enough effect; inconclusive = small, poorly fitted or top-dose-only effect, or another doubt; inactive = no such curve, though single readings can be large; an effect the other way counts as inactive or inconclusive.

Chain of Phospholipid hydroperoxide glutathione peroxidase GPX4 (Homo sapiens) (P36969 whole entry, looked up): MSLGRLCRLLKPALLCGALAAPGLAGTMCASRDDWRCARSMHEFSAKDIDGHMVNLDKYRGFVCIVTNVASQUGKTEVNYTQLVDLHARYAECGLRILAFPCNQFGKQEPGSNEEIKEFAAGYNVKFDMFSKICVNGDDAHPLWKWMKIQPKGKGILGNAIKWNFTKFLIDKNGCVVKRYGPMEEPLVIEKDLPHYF
Chain of Glutathione peroxidase 1 (Homo sapiens) (P07203 whole entry, looked up): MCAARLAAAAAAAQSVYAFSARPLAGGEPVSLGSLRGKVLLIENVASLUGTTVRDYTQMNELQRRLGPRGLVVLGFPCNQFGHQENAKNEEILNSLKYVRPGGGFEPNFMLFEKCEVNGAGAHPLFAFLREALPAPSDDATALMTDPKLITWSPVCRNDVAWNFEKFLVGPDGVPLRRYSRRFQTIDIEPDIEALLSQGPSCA

For `OC1(c2ccc(Cl)cc2)c2ccccc2C2=NCCN21` (stereo not drawn), the Potency result in experiment [1], in experiment [2], in experiment [3] and in experiment [4] was “inactive” throughout. Also, the molecule was called inactive in experiment [5] and in experiment [6].

With `C=C[C@H]1[C@H](O[C@@H]2O[C@H](CO)[C@@H](O)[C@H](O)[C@H]2O)OC=C2C(=O)OCC[C@H]21`, the Potency entry in experiment [1], in experiment [2], in experiment [3] and in experiment [4] was “inactive” in each case. For the same molecule, the result in experiment [5] and in experiment [6] was inactive.

For `CN1C(=O)N(c2ccc(C#N)c(C(F)(F)F)c2)C(=O)[C@]1(CO)c1ccccc1`, the Potency result in experiment [1], in experiment [2], in experiment [3] and in experiment [4] was “inactive” throughout. The molecule was called inactive in experiment [5] and in experiment [6].

Consider `COc1cc(C)[nH]c(=O)c1CNC(=O)c1c(C)n([C@H](C)C2CCOCC2)c2ccccc12`, for which the Potency result in experiment [1], in experiment [2], in experiment [3] and in experiment [4] was “inactive” throughout. Besides, in experiment [5], the result was inactive.

For the molecule `Clc1ccc(N2C[C@H]3CC[C@@H](C2)N3)nn1`, the Potency entry in experiment [1], in experiment [2], in experiment [3] and in experiment [4] was “inactive” in each case. The outcome in experiment [5] and in experiment [6] was inactive.

Turning to `COC(=O)C1(C)CCC(=O)C2(C)c3c(O)cc(C(C)C)cc3C(O)C(OC(C)=O)C12` (stereo not drawn), the Potency entry in experiment [1], in experiment [2], in experiment [3] and in experiment [4] was “inactive” throughout. The call in experiment [5] and in experiment [6] was inactive.

In the case of `CCC(C)(C#N)O[C@@H]1O[C@H](CO)[C@@H](O)[C@H](O)[C@H]1O` (stereo partly drawn), the Potency result in experiment [1], in experiment [2], in experiment [3] and in experiment [4] was “inactive” in each case. The result in experiment [5] and in experiment [6] was inactive.

For the molecule `O=C(O)c1ccnc2cc(C(OCCN3CCCCC3)c3ccccc3Cl)[nH]c12` (stereo not drawn), the Potency entry in experiment [1], in experiment [2], in experiment [3] and in experiment [4] was “inactive” in each case. Moreover, the molecule was called inactive in experiment [5].

As for `CO[C@H]1[C@H](O)[C@H](O[C@H]2CC[C@]3(C)C4CC[C@]5(C)[C@H](C6=CC(=O)OC6)CC[C@]5(O)C4CC[C@@H]3C2)O[C@@H](C)[C@@H]1O` (stereo partly drawn), the Potency entry in experiment [1], in experiment [2] and in experiment [4] was “inactive” throughout. For the same molecule, the Potency in experiment [3] is 7.38 µM (active). In experiment [5], the molecule was classed as inactive.

On to `CCN1C[C@]2(COC(=O)c3ccccc3N3C(=O)C[C@H](C)C3=O)CC[C@H](OC)[C@@]34[C@@H]5C[C@H]6[C@H](OC)[C@@H]5[C@](O)(C[C@@H]6OC)[C@](O)([C@@H](OC)[C@H]23)[C@@H]14`, for which the Potency entry in experiment [1], in experiment [2], in experiment [3] and in experiment [4] was “inactive” in each case. The call in experiment [5] and in experiment [6] was inactive.

`C/C=C(\C)C(=O)OC1C(C)OC(OC2C(C)OC(OC3CCC4(C)C(=CCC5C4CCC4(C)C(C(C)OC6OC(COC7OC(CO)C(O)C(O)C7O)C(O)C(O)C6O)CCC54O)C3)CC2OC)C(O)C1OC` (stereo not drawn): the Potency result in experiment [1] and in experiment [2] was “inactive” each time. Also, the outcome in experiment [3] is “inactive [at 11.6 µM]”. Moreover, the activity change, negative = thiol reactive in experiment [4] was 16.4% [at 11.5 µM]. For the same molecule, the activity, negative = inhibition in experiment [5] was 0% [at 11.6 µM]. Moreover, the redox activity (% of DA3003) in experiment [6] is -7.77% [at 11.5 µM].

For `C[C@H]1C(=O)O[C@H]2[C@H](O)[C@]34C5OC(=O)[C@]3(O[C@@H]3OC(=O)[C@H](O)C34[C@H](C(C)(C)C)[C@H]5O)C12O` (stereo partly drawn), the Potency entry in experiment [1], in experiment [2], in experiment [3] and in experiment [4] was “inactive” each time. Besides, the call in experiment [5] and in experiment [6] was inactive.

Regarding `O=C1C[C@@H]2OCC=C3CN4CC[C@]56c7ccccc7N1[C@H]5[C@H]2[C@H]3C[C@H]46`, the Potency entry in experiment [1], in experiment [2], in experiment [3] and in experiment [4] was “inactive” throughout. For the same molecule, the outcome in experiment [5] and in experiment [6] was inactive.

For the molecule `COc1cc(CCNCc2ccccc2O)c(OC)cc1C#N`, the Potency result in experiment [1], in experiment [2], in experiment [3] and in experiment [4] was “inactive” each time. The outcome in experiment [5] and in experiment [6] was inactive.

As to `O=C(N1CCOCC1)N1CCN(c2ccc(Cl)cc2)CC1`, the Potency entry in experiment [1], in experiment [2], in experiment [3] and in experiment [4] was “inactive” in each case. The call in experiment [5] and in experiment [6] was inactive.

With `C=C1[C@@H]2CC[C@@]3(C)[C@H](c4ccoc4)OC(=O)C[C@]13O[C@H]1CC(=O)C(C)(C)[C@H](C(OC(C)=O)C(=O)OC)[C@]12C` (stereo partly drawn), the Potency entry in experiment [1], in experiment [2], in experiment [3] and in experiment [4] was “inactive” throughout. Moreover, the outcome in experiment [5] and in experiment [6] was inactive.

For `N#C[C@@H](O[C@@H]1O[C@H](CO[C@@H]2O[C@H](CO)[C@@H](O)[C@H](O)[C@H]2O)[C@@H](O)[C@H](O)[C@H]1O)c1ccccc1`, the Potency result in experiment [1], in experiment [2], in experiment [3] and in experiment [4] was “inactive” in each case. Further, the molecule was called inactive in experiment [5] and in experiment [6].

Regarding `C=C[C@H]1CN2CC[C@H]1C[C@@H]2[C@@H](O)c1ccnc2ccccc12`, the Potency entry in experiment [1], in experiment [2], in experiment [3] and in experiment [4] was “inactive” throughout. For the same molecule, the molecule was classed as inactive in experiment [5] and in experiment [6].

With `CC(C)C1(OO)C=C2C(=O)CC3C(C)(C(=O)O)CCCC3(C)C2CC1` (stereo not drawn), the Potency result in experiment [1], in experiment [2], in experiment [3] and in experiment [4] was “inactive” each time. The molecule was called inactive in experiment [5] and in experiment [6].

With `Cc1cc(C(=O)CN2CCCC2)c(C)n1-c1ccc(F)cc1`, the Potency result in experiment [1], in experiment [2], in experiment [3] and in experiment [4] was “inactive” throughout. Also, the call in experiment [5] and in experiment [6] was inactive.

Take `C[C@]12CC[C@H]3[C@@H]([C@H](O)CC4=CC(=O)CC[C@@]43C)[C@@H]1CC[C@@H]2O`: the Potency result in experiment [1], in experiment [2], in experiment [3] and in experiment [4] was “inactive” each time. In addition, the molecule was called inactive in experiment [5] and in experiment [6].
